Sampled rows, rich in hits. Any-hit rate of the full collection: about 6.6%.
NADH enzymes – inhibitors of PK/LDH coupling enzymes, profiling panel, artefact control, biochemical, MLSMR library; coupled PK/LDH NADH assays, four targets; IC50, µM (titrated, usually from 10 µM), for inactives: top-dose inhibition; 65,000 compounds, 0.02% hits; AID 774, 2007;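 active means single-dose screening hits from any of four coupled enzyme assays that gave an IC50 when retested across doses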;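 further: the DPM-DC format reads NADH fluorescence rather than 340 nm absorbance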
Autofluor 339 – intrinsic fluorescence of library compounds, ex339/em460 – biochemical, MLSMR library, data from DPM-DC assay, artefact control, profiling panel; compound autofluorescence, ex339/em460 nm, NADH buffer; active compounds read high; 1 = no-compound wells, NADH background; fluorescence fold increase at 10 µM; 65,000 compounds, 5.5% hits;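 active means at 10 µM, mean starting fluorescence two-fold or more over control wells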;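 further: signal is the first read of a kinetic run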
Spn DPM-DC inh – S. pneumoniae DPM-DC inhibitors, primary screen, biochemical, PK/LDH-coupled NADH fluorescence; purified DPM-DC; calls only at 10 µM; 65,000 compounds, 0.49% hits; AID 556, 2006;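 active means the 320 compounds with the highest percent inhibition in the single-dose primary screen, excluding strongly autofluorescent ones, cut at about 32% in these data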;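 further: kinetic rate of NADH fluorescence loss reporting ADP formed by the decarboxylase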
MK inhibit – S. pneumoniae MK inhibitors, primary screen, biochemical, PK/LDH-coupled NADH absorbance | mevalonate kinase [Streptococcus pneumoniae D39] | purified MK, PK/LDH-coupled NADH absorbance 340 nm | inhibition, % at 10 µM | 65,000 compounds, 0.48% hits | AID 555, 2006;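 active means ranked among the strongest by inhibition in the single 10 µM screen, a fixed top-ranked set picked for dose follow-up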
PMK inhibit – S. pneumoniae PMK inhibitors, primary screen, biochemical, mevalonate pathway, pilot trial included; phosphomevalonate kinase (Streptococcus pneumoniae D39); purified PMK, PK/LDH-coupled NADH absorbance 340 nm; inhibition, % at 10 µM; 65,000 compounds, 0.49% hits; AID 539, 2006;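 active means top-ranked compounds by inhibition in the single 10 µM screen, taking a fixed number of the strongest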;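 further: 0% = full reaction with DMSO carrier and 100% = background rate without enzyme reaction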
Active calls of the source: *.

Results for O=C(NCC1COc2ccccc2O1)c1c[nH]c2ccc(S(=O)(=O)N3CCOCC3)cc2c1=O (stereo unspecified) ?
NADH enzymes: 2%; Autofluor 339: 2.8*; Spn DPM-DC inh: inactive; MK inhibit: 2; PMK inhibit: 2

What do the screens show for `COC(=O)CC1Oc2ccccc2N(Cc2ccccc2)C1=O` (stereo unspecified)?
NADH enzymes: 1%; Autofluor 339: 1.1; Spn DPM-DC inh: inactive; MK inhibit: 4; PMK inhibit: 0

Results for CCOCCOC(=O)C1=C(C)NC2=C(C(=O)CC(c3cccs3)C2)C1c1ccsc1 (stereo unspecified) ?
NADH enzymes: 2%; Autofluor 339: 2.1*; MK inhibit: 4; PMK inhibit: 0

What do the screens show for `c1ccc(CCn2nnnc2C(c2cccs2)N2CCOCC2)cc1` (stereo unspecified)?
NADH enzymes: 3%; Autofluor 339: 1.1; Spn DPM-DC inh: inactive; MK inhibit: 0; PMK inhibit: 25*

What do the screens show for `CCC(=O)Nc1ccc(S(=O)(=O)c2ccc(NC(=O)CC)cc2)cc1`?
NADH enzymes: 1%; Autofluor 339: 1.1; Spn DPM-DC inh: inactive; MK inhibit: 1; PMK inhibit: 0

How did O=S1(=O)CC(O)C(N2CCC(c3ccccc3)CC2)C1 (stereo unspecified) do in these assays?
NADH enzymes: 4%; Autofluor 339: 1.1; Spn DPM-DC inh: inactive; MK inhibit: 4; PMK inhibit: 4

What do the screens show for `CC1c2nc3ccccc3n2C(CC(=O)NCc2ccccn2)C(=O)N1Cc1ccccc1` (stereo unspecified)?
NADH enzymes: 2%; Autofluor 339: 1.1; Spn DPM-DC inh: inactive; MK inhibit: 6; PMK inhibit: 6

Results for COc1ccc(N=c2oc3cc(O)ccc3cc2C(=O)NCC2CCCO2)c(OC)c1 (stereo unspecified) ?
NADH enzymes: 9%; Autofluor 339: 3.8*; MK inhibit: 4; PMK inhibit: 13

What do the screens show for `COC(=O)c1ccc(CN2C(=O)NC3(CCCCC3C)C2=O)o1` (stereo unspecified)?
NADH enzymes: 4%; Autofluor 339: 1.2; Spn DPM-DC inh: inactive; MK inhibit: 12; PMK inhibit: 0

How did CC(C)(C)c1nnc2sc(SCC(=O)c3cccs3)nn2c1=O do in these assays?
NADH enzymes: 4%; Autofluor 339: 1.1; Spn DPM-DC inh: inactive; MK inhibit: 0; PMK inhibit: 12

Results for COC(=O)[C@H](CCSC)NC(=O)Nc1ccc(C)cc1C ?
NADH enzymes: 0%; Autofluor 339: 1.1; Spn DPM-DC inh: inactive; MK inhibit: 0; PMK inhibit: 0

How did CC(C)(C)OC(=O)NCCCCCc1nnc(SCC(=O)Nc2cccc(Cl)c2)o1 do in these assays?
NADH enzymes: 6%; Autofluor 339: 1.1; Spn DPM-DC inh: inactive; MK inhibit: 7; PMK inhibit: 12

How did COc1ccc(-c2nc(C#N)c(NCc3ccccc3Cl)o2)cc1 do in these assays?
NADH enzymes: 1%; Autofluor 339: 3.1*; Spn DPM-DC inh: inactive; MK inhibit: 3; PMK inhibit: 0

Results for CCOc1cc(C2C(C(=O)N3CCCCC3)=C(C)NC3=C2C(=O)CCC3)cc(Br)c1O (stereo unspecified) ?
NADH enzymes: 16%; Autofluor 339: 2.5*; Spn DPM-DC inh: inactive; MK inhibit: 13; PMK inhibit: 9

How did CCc1cc2c(=O)c(Oc3ccccc3F)c(C)oc2c(CN(C)C)c1O do in these assays?
NADH enzymes: 13%; Autofluor 339: 2.2*; MK inhibit: 2; PMK inhibit: 23

What do the screens show for `CCOC(=O)c1sc2nc3c(cc2c1N)COC(C)(C)C3`?
NADH enzymes: 5%; Autofluor 339: 1.5; Spn DPM-DC inh: inactive; MK inhibit: 8; PMK inhibit: 2

What do the screens show for `O=c1cc(-c2ccccc2)[nH]c2nc3ccccc3n12`?
NADH enzymes: 3%; Autofluor 339: 2.5*; MK inhibit: 11; PMK inhibit: 0

What do the screens show for `Cc1ccc(-n2nc(C)c3c(C)c(CCC(=O)NCc4ccco4)c(C)nc32)cc1`?
NADH enzymes: 6%; Autofluor 339: 2.2*; MK inhibit: 1; PMK inhibit: 10

Results for O=C(CSc1ncnc2nc[nH]c12)N1CCOCC1 ?
NADH enzymes: 6%; Autofluor 339: 1.1; Spn DPM-DC inh: inactive; MK inhibit: 5; PMK inhibit: 12

Results for Cc1occc1-c1nnc(SCC(=O)c2ccc(F)cc2)o1 ?
NADH enzymes: 4%; Autofluor 339: 1.1; Spn DPM-DC inh: inactive; MK inhibit: 2; PMK inhibit: 9
